From the supplement of paper PMC10849652 come the findings set out here.

Assay in all cases: log2 fold change, soluble protein after heating vs DMSO (PISA); higher = thermal stabilisation; K562 cells, 10 uM, 30 min; active = over 0.2 and 3.5 SD of the protein, either way, in both replicates (recomputed)
Compound in one test: C#Cc1cccc(Nc2ncnc3cc(OCCOC)c(OCCOC)cc23)c1 [erlotinib]
The method, boiled down: (§1)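 Quantification of soluble protein used TMTpro 16plex LC-MS/MS, with channel sums equalised. Samples were the supernatant after 21,000xg for 90 min of pooled aliquots from K562 cells (2×10^6 cells/mL) treated with 10 μM compound for 30 min, heated for 3 min over 48°C-58°C, and extracted in PBS with 0.5% NP-40 at 4°C. Values, from duplicates, describe thermal stability against control samples on a log2 fold-change scale.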

Compound in test [1]: C/C(=N\NC(=O)C1=CC(=CC=C1)S(=O)(=O)N2CCOCC2)/C3=C(C=CC(=C3)Cl)O
The gist of the method:
as §1

Compound in test [2]: C1=CC(=C(C=C1Cl)C2=NC3=NC=CN=C3C(=N2)NC4=CC=NC=C4)F
The gist of the method: as §1

Compound in test [3]: C1=CC(=CC=C1C2=NC3=C(N2)C=C(C=C3)C(=O)N)OC4=CC=C(C=C4)Cl
The gist of the method: as §1

Compound in test [4]: C1=CC2=C(C=CC(=C2)/C=C\3/C(=O)NC(=NCC4=CC=CS4)S3)N=C1
The method, boiled down: as §1

Compound in test [5]: C1=CC2=NC=CN=C2C=C1/C=C/3\C(=O)NC(=O)S3
The method, boiled down: as §1

Compound in test [6]: C1=CC=C(C=C1)C2=NC(=C(N2)C3=CC=NC=C3)C4=CC(=C(C=C4)Cl)O
The gist of the method: as §1

Compound in test [7]: C1=CC=C2C(=C1)C3=NNC4=CC=CC(=C43)C2=O
The gist of the method:
as §1

Compound in test [8]: C1CCN(C1)C(=O)NC2=CC=CC(=C2)NC3=NC=C(C(=N3)NCCC4=CN=CN4)Br
The method, boiled down:
as §1

Compound in test [9]: C1CN(CCC1(CC2=CC=C(C=C2)Cl)N)C3=NC=NC4=C3C=CN4
The gist of the method: as §1

The full data set covers some 7,900 targets. This sample favours those with a hit. About 0.6% of all pairs of compound and target were hits. Unmarked numbers belong to inactive results.

UniProt Q9BZM6, sequence (Q9BZM6 whole entry, looked up): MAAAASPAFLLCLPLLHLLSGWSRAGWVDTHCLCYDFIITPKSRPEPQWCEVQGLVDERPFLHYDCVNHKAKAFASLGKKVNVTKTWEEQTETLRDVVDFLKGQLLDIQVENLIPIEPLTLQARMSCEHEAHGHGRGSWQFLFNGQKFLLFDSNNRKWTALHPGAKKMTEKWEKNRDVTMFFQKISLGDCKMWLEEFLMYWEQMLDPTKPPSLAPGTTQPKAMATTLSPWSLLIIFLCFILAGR
UniProt Q9Y5Z9, sequence (Q9Y5Z9 whole entry, looked up): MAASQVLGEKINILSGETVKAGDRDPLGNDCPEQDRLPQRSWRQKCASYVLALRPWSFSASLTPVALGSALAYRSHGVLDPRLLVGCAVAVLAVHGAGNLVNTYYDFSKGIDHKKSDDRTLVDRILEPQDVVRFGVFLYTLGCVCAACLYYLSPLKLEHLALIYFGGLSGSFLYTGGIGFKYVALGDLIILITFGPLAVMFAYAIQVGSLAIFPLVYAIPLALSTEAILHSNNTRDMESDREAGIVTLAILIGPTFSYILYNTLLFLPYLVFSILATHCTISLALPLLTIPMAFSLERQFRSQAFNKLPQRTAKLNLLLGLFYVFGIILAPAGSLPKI
UniProt Q96LJ8, sequence (Q96LJ8 whole entry, looked up): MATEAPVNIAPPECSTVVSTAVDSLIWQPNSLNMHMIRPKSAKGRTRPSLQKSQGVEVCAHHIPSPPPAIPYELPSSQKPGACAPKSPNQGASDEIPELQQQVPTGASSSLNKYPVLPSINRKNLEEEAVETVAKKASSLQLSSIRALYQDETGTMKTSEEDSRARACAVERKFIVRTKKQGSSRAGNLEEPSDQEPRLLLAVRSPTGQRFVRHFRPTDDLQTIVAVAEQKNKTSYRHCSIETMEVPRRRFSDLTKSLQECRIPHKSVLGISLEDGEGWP
UniProt Q9C035, sequence (Q9C035 whole entry, looked up): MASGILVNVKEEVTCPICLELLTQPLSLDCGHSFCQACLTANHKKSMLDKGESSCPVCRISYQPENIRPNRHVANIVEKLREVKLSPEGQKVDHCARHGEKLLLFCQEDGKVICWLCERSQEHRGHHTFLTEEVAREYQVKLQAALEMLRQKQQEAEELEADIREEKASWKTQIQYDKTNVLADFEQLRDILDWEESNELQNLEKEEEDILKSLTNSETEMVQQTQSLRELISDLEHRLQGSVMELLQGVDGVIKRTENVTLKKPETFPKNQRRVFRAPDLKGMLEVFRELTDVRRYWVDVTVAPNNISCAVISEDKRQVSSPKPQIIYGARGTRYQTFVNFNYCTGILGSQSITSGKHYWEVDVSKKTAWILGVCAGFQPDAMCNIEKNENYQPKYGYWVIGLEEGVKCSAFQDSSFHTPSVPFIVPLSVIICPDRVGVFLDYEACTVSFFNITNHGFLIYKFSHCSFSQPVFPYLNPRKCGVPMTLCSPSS
UniProt Q9BXJ8, sequence (Q9BXJ8 whole entry, looked up): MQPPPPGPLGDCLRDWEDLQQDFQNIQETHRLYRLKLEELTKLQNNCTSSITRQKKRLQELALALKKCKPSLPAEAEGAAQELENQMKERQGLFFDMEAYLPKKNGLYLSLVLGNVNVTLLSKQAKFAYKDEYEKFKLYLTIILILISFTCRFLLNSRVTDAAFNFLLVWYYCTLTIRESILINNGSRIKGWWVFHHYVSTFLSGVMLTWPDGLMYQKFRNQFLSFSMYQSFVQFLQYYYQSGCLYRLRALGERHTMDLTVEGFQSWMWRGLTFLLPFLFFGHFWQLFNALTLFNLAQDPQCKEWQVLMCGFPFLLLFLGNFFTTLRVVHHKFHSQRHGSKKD
UniProt O75691, sequence (O75691 whole entry, looked up): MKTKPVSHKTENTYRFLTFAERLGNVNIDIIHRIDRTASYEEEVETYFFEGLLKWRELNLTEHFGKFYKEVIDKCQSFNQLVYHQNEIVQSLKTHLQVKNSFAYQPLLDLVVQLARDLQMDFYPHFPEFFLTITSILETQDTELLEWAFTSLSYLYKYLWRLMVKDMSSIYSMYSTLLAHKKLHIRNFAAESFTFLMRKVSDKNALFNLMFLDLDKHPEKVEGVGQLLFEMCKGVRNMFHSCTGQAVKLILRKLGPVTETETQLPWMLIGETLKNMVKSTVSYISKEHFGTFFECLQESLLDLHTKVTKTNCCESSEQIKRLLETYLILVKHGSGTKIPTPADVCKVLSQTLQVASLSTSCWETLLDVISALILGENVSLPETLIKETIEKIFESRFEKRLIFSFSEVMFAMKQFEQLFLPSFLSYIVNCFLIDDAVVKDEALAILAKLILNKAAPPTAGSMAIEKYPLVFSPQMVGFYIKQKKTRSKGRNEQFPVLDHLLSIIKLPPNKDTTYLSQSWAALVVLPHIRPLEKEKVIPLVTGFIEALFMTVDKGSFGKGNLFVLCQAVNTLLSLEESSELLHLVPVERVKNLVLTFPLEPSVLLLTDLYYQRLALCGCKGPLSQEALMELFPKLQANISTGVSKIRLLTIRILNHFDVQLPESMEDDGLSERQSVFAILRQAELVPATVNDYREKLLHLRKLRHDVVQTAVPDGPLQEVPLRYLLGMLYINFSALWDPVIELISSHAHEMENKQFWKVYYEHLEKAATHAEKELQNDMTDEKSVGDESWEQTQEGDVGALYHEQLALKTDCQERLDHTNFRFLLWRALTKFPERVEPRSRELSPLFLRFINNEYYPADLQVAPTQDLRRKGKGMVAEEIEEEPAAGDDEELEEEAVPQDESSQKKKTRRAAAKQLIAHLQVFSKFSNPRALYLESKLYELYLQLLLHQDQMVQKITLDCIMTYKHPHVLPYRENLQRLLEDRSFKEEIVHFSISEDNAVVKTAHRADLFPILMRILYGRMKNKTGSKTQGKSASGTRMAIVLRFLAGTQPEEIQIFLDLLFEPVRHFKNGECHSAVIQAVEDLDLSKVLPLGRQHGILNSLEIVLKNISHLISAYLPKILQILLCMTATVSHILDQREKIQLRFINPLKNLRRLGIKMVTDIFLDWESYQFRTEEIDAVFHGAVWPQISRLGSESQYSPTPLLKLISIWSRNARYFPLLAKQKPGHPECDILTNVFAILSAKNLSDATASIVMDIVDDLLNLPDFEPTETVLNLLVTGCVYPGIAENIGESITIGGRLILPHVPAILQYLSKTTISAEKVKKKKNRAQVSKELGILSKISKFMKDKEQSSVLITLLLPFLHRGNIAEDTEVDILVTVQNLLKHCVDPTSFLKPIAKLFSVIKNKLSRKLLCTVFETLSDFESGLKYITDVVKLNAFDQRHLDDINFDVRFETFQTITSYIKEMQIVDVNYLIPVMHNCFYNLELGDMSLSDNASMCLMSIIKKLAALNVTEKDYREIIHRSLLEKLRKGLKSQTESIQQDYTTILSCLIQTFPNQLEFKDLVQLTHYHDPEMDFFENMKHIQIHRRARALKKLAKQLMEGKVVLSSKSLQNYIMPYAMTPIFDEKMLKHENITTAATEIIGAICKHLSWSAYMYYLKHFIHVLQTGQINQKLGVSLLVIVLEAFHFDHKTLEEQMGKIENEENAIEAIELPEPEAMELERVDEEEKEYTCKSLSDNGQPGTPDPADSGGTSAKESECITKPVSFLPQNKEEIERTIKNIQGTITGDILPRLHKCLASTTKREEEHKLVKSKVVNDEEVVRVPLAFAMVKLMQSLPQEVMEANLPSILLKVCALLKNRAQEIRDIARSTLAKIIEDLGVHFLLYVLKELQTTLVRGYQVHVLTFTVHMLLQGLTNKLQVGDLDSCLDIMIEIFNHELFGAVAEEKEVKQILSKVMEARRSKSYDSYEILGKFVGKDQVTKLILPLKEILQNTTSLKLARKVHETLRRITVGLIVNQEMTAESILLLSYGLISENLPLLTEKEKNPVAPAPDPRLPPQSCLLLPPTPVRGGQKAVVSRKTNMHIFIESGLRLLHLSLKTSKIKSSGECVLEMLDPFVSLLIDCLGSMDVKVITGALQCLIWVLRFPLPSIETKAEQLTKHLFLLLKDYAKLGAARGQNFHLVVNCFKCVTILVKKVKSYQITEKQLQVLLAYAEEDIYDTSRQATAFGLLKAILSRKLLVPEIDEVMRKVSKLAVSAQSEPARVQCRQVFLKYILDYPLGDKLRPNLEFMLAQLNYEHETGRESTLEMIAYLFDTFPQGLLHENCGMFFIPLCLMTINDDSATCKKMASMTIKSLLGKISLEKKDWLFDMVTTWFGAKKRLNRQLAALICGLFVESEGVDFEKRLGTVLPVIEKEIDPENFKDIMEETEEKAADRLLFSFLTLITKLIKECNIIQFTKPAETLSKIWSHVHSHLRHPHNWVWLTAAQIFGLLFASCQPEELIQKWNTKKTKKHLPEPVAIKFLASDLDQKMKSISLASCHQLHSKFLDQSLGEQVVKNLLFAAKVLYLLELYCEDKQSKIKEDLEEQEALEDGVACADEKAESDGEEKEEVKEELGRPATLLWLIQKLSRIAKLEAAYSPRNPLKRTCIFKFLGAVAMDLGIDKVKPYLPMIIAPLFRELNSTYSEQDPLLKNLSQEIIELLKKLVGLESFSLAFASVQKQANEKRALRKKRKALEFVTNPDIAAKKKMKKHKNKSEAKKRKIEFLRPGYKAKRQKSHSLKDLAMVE
UniProt Q9NVA4, sequence (Q9NVA4 whole entry, looked up): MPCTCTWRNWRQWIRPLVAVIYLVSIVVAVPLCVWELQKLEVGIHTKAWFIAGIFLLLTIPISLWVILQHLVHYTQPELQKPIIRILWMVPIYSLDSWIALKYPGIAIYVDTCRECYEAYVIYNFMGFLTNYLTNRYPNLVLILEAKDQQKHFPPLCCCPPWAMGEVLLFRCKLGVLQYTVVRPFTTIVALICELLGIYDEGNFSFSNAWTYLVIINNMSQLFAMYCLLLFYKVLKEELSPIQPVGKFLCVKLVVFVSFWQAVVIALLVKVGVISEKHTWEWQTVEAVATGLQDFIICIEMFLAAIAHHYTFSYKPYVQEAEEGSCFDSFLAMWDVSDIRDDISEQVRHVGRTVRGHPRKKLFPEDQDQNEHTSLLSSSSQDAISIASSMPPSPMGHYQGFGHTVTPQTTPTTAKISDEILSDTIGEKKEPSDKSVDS

With TMEM120A (UniProt Q9BXJ8), the log2 fold change in the test with erlotinib was -0.036; in test [1] it was 0.109; in test [2] it was 0.174; in [3], 0.053; in test [4] it was 0; in test [5], 0.236. The log2 fold change was -0.02 in test [6], -0.036 in [7], -0.071 in [8] and 0.1 in test [9].
With UBXN10 (UniProt Q96LJ8), the log2 fold change with erlotinib was -0.036; in [2], 0.004; in test [3], 0.048; in test [5], -0.068; in test [6], -0.077; in test [8] it was -0.101. Further, the log2 fold change in test [9] was 0.128.
Consider TMEM184C (UniProt Q9NVA4), for which the log2 fold change was 0.04 in test [1]; -0.055 in [2]; -0.05 in [4]; -0.027 in test [5]; -0.047 in test [6]; -0.009 in test [7]. In addition, the log2 fold change in [8] was -0.092; in [9], -0.059.
On to ULBP1 (UniProt Q9BZM6), for which the log2 fold change is -0.017 with erlotinib; 0.011 in [1]; 0.231 in [2]; 0.044 in [3]; 0.021 in [4]; -0.083 in test [6]. In addition, the log2 fold change is 0.037 in test [7], -0.073 in test [8] and 0.078 in [9].
As for WDR4 isoform 3 (UniProt P57081), the log2 fold change in [2] is -0.144; in test [5] it was 0.045.
As to WARS1 (UniProt G3V3P2), the log2 fold change in test [5] was 0.155.
With WARS1 (UniProt G3V277), the log2 fold change was 0.183 with erlotinib; -0.032 in test [1]; -0.076 in test [3]; 0.25 in test [4]; 0.036 in test [5]; -0.014 in test [7]. Besides, the log2 fold change is 0.141 in test [8] and -0.008 in [9].
Take UTP20 (UniProt O75691): the log2 fold change with erlotinib was -0.082; in test [2] it was 0.053; in test [3] it was -0.321; in test [8] it was 0.061; in test [9], 0.04.
For the target UBE3B (UniProt Q7Z3V4), the log2 fold change is 0.018 in test [1]; 0.08 in test [2]; 0.121 in test [4]; 0.135 in test [5]; 0.064 in test [6]; -0.043 in test [7]. For the same target, the log2 fold change is 0.395 in test [8] and 0.16 in test [9].
Take VKORC1 (UniProt Q9BQB6): the log2 fold change with erlotinib is 0.048; in test [1], -0.048; in test [3], -0.019; in test [4], 0.175; in test [5], 0.113; in test [6], 0.044. In addition, the log2 fold change is 0.151 in test [7], -0.049 in test [8] and 0.005 in test [9].
With TOM1 (UniProt O60784), the log2 fold change with erlotinib was 0.082; in test [2], 0.193; in test [3] it was -0.037; in test [5], 0.186; in test [8], 0.022; in test [9] it was -0.097.
Turning to TRIM5 (UniProt Q9C035), the log2 fold change was -0.061 in the test with erlotinib; 0.075 in [1]; 0.111 in test [2]; 0.162 in test [3]; 0.012 in test [4]; -0.182 in test [6]. The log2 fold change was 0.019 in [7], -0.077 in test [8] and -0.01 in test [9].
Take UBIAD1 (UniProt Q9Y5Z9): the log2 fold change is 0.101 with erlotinib; -0.052 in test [1]; 0.04 in [3]; 0.194 in test [4]; -0.036 in test [5]; 0.259 in test [6]. Moreover, the log2 fold change was 0.297 (active) in test [7], 0 in test [8] and 0.094 in test [9].
With WDR46, A0A0G2JJL1, the log2 fold change was -0.273 with erlotinib; -0.741 in test [2]; -0.011 in [3]; 0.027 in test [5]; 0.279 in [8]; 0.114 in test [9].
Consider UBXN8 (UniProt O00124), for which the log2 fold change was 0.056 in test [1]; 0.147 in [2]; 0.141 in [4]; -0.41 in test [5]; -0.149 in [6]; -0.036 in [7]. In addition, the results for the log2 fold change in [8] and in [9] were 0.167 and -0.019, respectively.
On to UBAP2L (UniProt F8W726), for which the log2 fold change with erlotinib was 0.019; in test [3] it was 0.004; in test [5] it was -0.019; in test [8], 0; in [9], 0.124.
With TRIM44 (UniProt Q96DX7), the log2 fold change with erlotinib is 0.022; in test [1], 0.1; in [3] it was 0.025; in test [4] it was 0.028; in [5], 0.087; in test [6] it was -0.061. In addition, the values for the log2 fold change in test [7], in [8] and in test [9] were -0.037, -0.023 and -0.014, respectively.
